IL1B secr inh: inflammasome signaling inhibition, IL-1 beta readout; activity change, % at 57.5 µM; AID 743279; THP-1 LPS/ATP IL-1B secretion, AlphaLISA, 16 h; hits give low values; 4.7% of 360,000 active; in the data active = activity change below about -50%; inconclusive = mostly about -30% to -49%
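THP-1 cells pretreated 1 hr with compounds (up to 57.5 uM final), then stimulated with LPS (250 ng/mL final) plus ATP (1.25 mM final); secreted IL-1B measured by AlphaLISA after 16 hr, decreased signal indicating inhibition.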
DT40 TDP1 CPT: growth inhibition of DT40 Tdp1-/-;hTDP1 cells with camptothecin (screen for TDP1 inhibitors); chicken DT40 Tdp1-/-;hTDP1 cells + 20 nM CPT, ATP luminescence, 48 h; Potency, µM (highest dose often 46.2 µM), without a hit: at the top dose activity change, negative = growth inhibition, usual class: inhibitors; 12% of 420,000 active; AID 686979; note: potency is the fitted concentration of half-maximal effect; nearly all actives have a fitted effect of over 55% in size
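Cell growth measured by CellTiter-Glo luminescence after a minimum 48 h, 37 C compound exposure with 20 nM CPT in Tdp1-knockout DT40 cells stably expressing hTDP1, seeded 400/well; qHTS titration format.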
DT40 TDP1 no CPT: qHTS for Inhibitors of human tyrosyl-DNA phosphodiesterase 1 (TDP1): qHTS in cells in absence of CPT; DT40 Tdp1-/- hTDP1 cells, no CPT, ATP luminescence, 48 h; Potency, µM (doses to about 46.2 µM), for the others: at the highest dose activity change, negative = growth inhibition, most hits filed as inhibitors; 15% of 420,000 active; AID 686978, 2013; note: potency is the fitted concentration of half-maximal effect; nearly all actives have a fitted effect of over 55% in size
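Luminescent ATP content (CellTiter-Glo) served as the growth readout. Knockout chicken DT40 cells expressing human TDP1 were exposed to compounds without camptothecin for a minimum 48 hr at 37 °C.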
HT1080 IDH1KD tx: HT-1080 IDH1 knockdown cell toxicity (counter line); HT-1080 IDH1 knockdown viability, ATP luminescence, 48 h; 2% of 360,000 active; Potency, µM (series often up to 46.1 µM), for inactives: top-dose activity, negative = toxicity, usual class: cytotoxic; AID 686971;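 note: potency is the fitted concentration of half-maximal effect; 0% = DMSO wells and -100% = cell-free medium wells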
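In this qHTS, HT-1080 cells depleted of IDH1 are exposed for 48 h at 37 °C to compound titrations. Toxicity is scored from CellTiter-Glo luminescence, with DMSO as full viability and medium alone as none.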
ELG1 DNA repair: ELG1-dependent DNA repair inhibition | HEK293T ELG1-luciferase reporter, luminescence, 16 h; DNA damage induced by 5-fluorouridine | Potency, µM (highest dose often 46.1 µM), for the others: at the highest dose activity change, negative = inhibition, usual class: inhibitors | 2.3% of 330,000 active | AID 504467; note: potency is the fitted concentration of half-maximal effect; nearly all actives have a fitted effect of over 55% in size
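Overnight (16 hr) co-exposure of 2,000 cells/well to 5-fluorouridine and compound at 37 °C preceded detection. Luciferase was quantified via ONE-Glo luminescence; loss of signal denotes inhibition.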
HT1080NT lethal: kills 2HG-producing HT-1080-NT fibrosarcoma cells | HT-1080-NT fibrosarcoma viability, CellTiter-Glo ATP luminescence, 48 h | Potency, µM (top dose mostly 46.1 µM), for the others: at the top dose activity, negative = less viability, hits mostly cytotoxic | 1.6% of 360,000 active | AID 686970;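 note: NT is the 2HG producing partner of a matched IDH1 knockdown line; potency is the fitted concentration of half-maximal effect; 0% = DMSO-treated cells and -100% = media-only wells without cells; nearly all actives have a fitted effect of over 55% in size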
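Luminescent CellTiter-Glo readout after 48 hours of compound exposure at 37 degrees C defined viability of HT-1080-NT cells. Activity was normalized to DMSO wells and cell-free media wells; concentration-response curves were fitted and assigned curve classes.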
An asterisk follows results filed as active; ? = inconclusive; . = no result given; [ ] = dose if it differs, or a comment. A selection: hits, their analogues and other compounds. The true share with any hit is near 19%. Unless noted, calls come from the whole dose curve; as a rule, active = well fitted curve in the direction sought with a large enough effect; inconclusive = small, poorly fitted or top-dose-only effect, or another doubt; inactive = no such curve, though single readings can be large; an effect the other way counts as inactive or inconclusive. Unless noted, % is set by controls: 0 for no effect and ±100 for the full control effect.

SMILES	IL1B secr inh	DT40 TDP1 CPT	DT40 TDP1 no CPT	HT1080 IDH1KD tx	ELG1 DNA repair	HT1080NT lethal
CCN1CCN(CCCN(Cc2ccco2)C(=S)Nc2ccc(Cl)c(C)c2)CC1	-13	-15%	?	-17%	-1%	-23%
O=c1cc(-c2ccccc2)nc2cc(-c3ccc(F)cc3)[nH]n12	5	7.3µM*	6.5µM*	?	.	?
CC(C)(C)Cn1nc(-c2ccc(Cl)cc2)c2c(N)ncnc21	.	8.4µM*	?	.	.	.
C/C(=N\NC(=O)c1cccc(F)c1)c1ccc(Br)s1	-2	5.6µM*	7.1µM*	5.6µM*	-20%	11µM*
O=C(NCc1cc(C(F)(F)F)ccc1Cl)c1cccc2c1C(=O)c1ccc(N3CCOCC3)cc1S2(=O)=O	9	18µM*	21µM*	0%	?	0%
COc1cccc(N2CCN(C(=O)c3cn(Cc4ccccc4)nc3-c3cccnc3)CC2)c1	71	2.6µM*	2.1µM*	3.3µM*	-4%	5.8µM*
COc1cccc2c1cc1c(=O)n(CC(=O)N3CCN(c4ccccc4F)CC3)nc(C)n12	.	-2%	-15%	.	.	.
CC1(C)CC(=O)C=C(c2ccc(-c3ccc(S(C)(=O)=O)cc3)cc2)C1=O	24	21µM*	12µM*	-3%	.	-1%
CN(C)c1ccc(Cn2ccc3ccccc32)cc1	.	-30%	22µM*	.	.	.
NC1=Nc2cccc3cccc1c23	-65*	?	16µM*	?	2%	?
COc1ccc(NC(=O)C(=O)NCc2ccco2)c(OC)c1	.	-28%	-24%	.	.	.
Cc1cn2c(=O)cc(COC(=O)c3ccc(NC(=O)COc4ccc(C)c(C)c4)cc3)nc2s1	.	11%	-13%	.	.	.
COc1ccc(/C=C2\SC(=S)N(CCCC(=O)N3CCN(C)CC3)C2=O)cc1OC	15	-25%	-10%	0%	.	3%
COc1ccccc1N1CCN(S(=O)(=O)c2cc(Br)cnc2N)CC1	-11	?	?	?	?	-10%
Cc1ccc(C(=O)O/N=C(\N)c2ccccn2)c(Cl)c1	-3	?	?	?	?	16µM*
COc1ccc(C(=O)c2cc3cccc(OC)c3o2)cc1	-6	-22%	7%	0%	?	18%
COCC1CCN(Cc2nc(-c3ccc4c(c3)OCO4)no2)C1 (stereo not drawn)	8	3%	-12%	23%	?	8%
CC(C)Cn1c(N)c(C(=O)COC(=O)c2ccc3ccccc3n2)c(=O)n(C)c1=O	11	16µM*	16µM*	-8%	?	-9%
CC(NC(=O)/C(=C\c1ccco1)NC(=O)c1ccccc1Br)C(=O)O (stereo not drawn)	-7	12%	-3%	1%	-12%	-6%
COCCN1C(=O)CSCC1(C)C(=O)NCc1ccccc1 (stereo not drawn)	42	23%	5%	0%	.	45%
CCCNC(=O)N(C)C[C@@H]1Oc2ncc(-c3ccncc3)cc2C(=O)N([C@H](C)CO)C[C@@H]1C	11	15%	-13%	-1%	.	3%
Cc1ccc(C=Cc2ccccn2)cc1	18	-17%	?	13%	.	19%
COc1ccc(N(Cc2cccs2)C(=O)COc2ccc(C(C)C)cc2)cc1	.	23µM*	21µM*	.	.	.
COc1ccc(-n2c(CN3CCN(Cc4ccccc4)CC3)nc3ccc([N+](=O)[O-])cc3c2=O)c(OC)c1	62	?	-7%	-2%	6%	-11%
CCC(COC)NC(=O)c1cnn(-c2ncc3c(n2)-c2ccccc2CC3)c1C (stereo not drawn)	.	-3%[9.04 µM]	?	.	.	.
SMILES	IL1B secr inh	DT40 TDP1 CPT	DT40 TDP1 no CPT	HT1080 IDH1KD tx	ELG1 DNA repair	HT1080NT lethal
Cc1nonc1C(=O)N/N=C/c1ccc(O)cc1O	142	3.3µM*	3.7µM*	2.1µM*	8%	?
CCNC(=O)c1cc(S(=O)(=O)N2CCSCC2)ccc1OC	3	4%	15%	-1%	14%	0%
CCOC(=O)[C@]12CCCC=C1N(CCC1=CCCCC1)C(=O)[C@H](CC(=O)NCC13CC4CC(CC(C4)C1)C3)C2	1	?	?	?	.	?
CCCc1nc2ccccc2n1CC(O)COc1ccc(C(=O)OC)cc1 (stereo not drawn)	.	12µM*	21µM*	.	.	.
C[C@@H]1CN([C@@H](C)CO)C(=O)CCCn2nncc2CO[C@@H]1CN(C)S(=O)(=O)c1ccccc1	21	-7%	-25%	-2%	.	-6%
CCOC(=O)c1cc(-c2ccccc2)n(CC(=O)Nc2ccc(CC)cc2)c1C	.	8.2µM*	16µM*	.	.	.
COc1c(C)cccc1C(=O)Nc1ccc(N2CCN(C(=O)c3ccccc3C)CC2)cc1	-106*	16µM*	15µM*	-17%	10µM*	6%
O=C(NCCc1nc2ccccc2n1CCOc1ccccc1)C1CCCCC1	.	?	-16%	.	.	.
COC(=O)c1ccc(OCC(O)CN2CCN(C(=O)c3ccco3)CC2)c(OC)c1 (stereo not drawn)	-14	4%	-12%	-3%	1%	13%
N#CC(C#N)=C1C=CC=CN1/C(=C\c1ccco1)C(=O)c1ccc(-c2ccccc2)cc1	-67*	0.92µM*	0.58µM*	?	?	?
CC(=O)c1ccc2c(c1)C1C=CCC1C(c1ccc(S(=O)(=O)N3CCOCC3)cc1)N2 (stereo not drawn)	17	-19%	?	-21%	0%	-13%
COc1cccc(NC(=O)CN(C)C(=O)c2cc(-c3ccco3)nc3ccccc23)c1	-6	?	18µM*	-4%	?	-20%
COc1ccc(Cl)cc1NCCC(O)c1ccc(F)cc1 (stereo not drawn)	-1	18µM*	9.2µM*	0%	-1%	2%
COc1cc(/C=C2\SC(=S)N(CCC(=O)Nc3ccc(O)cc3)C2=O)cc(OC)c1OC	37	?	16µM*	?	23µM*	?
Cc1cc(OCC(=O)Nc2sc3c(c2C(N)=O)CCCC3)ccc1C(C)C	.	0%	-19%	.	.	.
